Most compounds without a hit are left out; they make up all but 1% or so of the library.
Cdc25B inh = inhibitors of Cdc25B phosphatase catalytic domain, primary screen, biochemical, OMFP fluorescence | M-phase inducer phosphatase 2 (Homo sapiens), P30305 | recombinant Cdc25B, OMFP fluorescence Ex485/Em525 | inhibition, %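 (compounds tested at 10 µM final in the well)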 | 65,000 compounds, 0.1% hits | AID 368, 2006; in the data active = inhibition above about 50%
TNAP act mid DEA = human TNAP enzyme activators, primary screen, biochemical, luminescent, intermediate phosphate acceptor level; activation factor at 20 µM; AID 813, 2007; 64,000 tested, under 10 active; purified TNAP, CDP-star luminescence, 100 mM DEA, 30 min; active compounds read high; scale: 0 levamisole-inhibited, 1 vehicle-only enzyme;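 active = activation factor of at least 2 at 20 µM, relative to controls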
HePTP inhibitor = inhibitors of human HePTP phosphatase, primary screen, biochemical, absorbance, leukemia target. 110,000 compounds, 0.64% hits. Tyrosine-protein phosphatase non-receptor type 7 (Homo sapiens), P35236. inhibition, % at 20 µM. recombinant HePTP phosphatase activity, OD absorbance; in the data active = inhibition above about 50%; inconclusive = no clear call, values can overlap the other calls
DUSP1 inh = MKP-1 phosphatase inhibitors, primary screen, biochemical, in vitro; recombinant MKP-1, OMFP hydrolysis fluorescence; inhibition, %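 (compounds tested at a single concentration somewhere between 10 and 100 µM)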; 65,000 compounds, 0.15% hits; Dual specificity protein phosphatase 1 (Homo sapiens), P28562;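 active = inhibition above about 50%, limit read from the data; inconclusive = inhibition over screen mean plus 3 SD, below that limit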
Ec RNAP inh = E. coli RNAP inhibitors, biochemical | E. coli RNA polymerase, fluorescence transcription assay | AID 559, 2006 | 62,000 compounds, 0.2% hits | DNA-directed RNA polymerase subunit beta (Escherichia coli (strain K12)), P0A8V2 | inhibition, %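 (tested at 10 µM)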; in the data active = inhibition above about 20%
Target sequence (P0A8V2 whole entry, looked up): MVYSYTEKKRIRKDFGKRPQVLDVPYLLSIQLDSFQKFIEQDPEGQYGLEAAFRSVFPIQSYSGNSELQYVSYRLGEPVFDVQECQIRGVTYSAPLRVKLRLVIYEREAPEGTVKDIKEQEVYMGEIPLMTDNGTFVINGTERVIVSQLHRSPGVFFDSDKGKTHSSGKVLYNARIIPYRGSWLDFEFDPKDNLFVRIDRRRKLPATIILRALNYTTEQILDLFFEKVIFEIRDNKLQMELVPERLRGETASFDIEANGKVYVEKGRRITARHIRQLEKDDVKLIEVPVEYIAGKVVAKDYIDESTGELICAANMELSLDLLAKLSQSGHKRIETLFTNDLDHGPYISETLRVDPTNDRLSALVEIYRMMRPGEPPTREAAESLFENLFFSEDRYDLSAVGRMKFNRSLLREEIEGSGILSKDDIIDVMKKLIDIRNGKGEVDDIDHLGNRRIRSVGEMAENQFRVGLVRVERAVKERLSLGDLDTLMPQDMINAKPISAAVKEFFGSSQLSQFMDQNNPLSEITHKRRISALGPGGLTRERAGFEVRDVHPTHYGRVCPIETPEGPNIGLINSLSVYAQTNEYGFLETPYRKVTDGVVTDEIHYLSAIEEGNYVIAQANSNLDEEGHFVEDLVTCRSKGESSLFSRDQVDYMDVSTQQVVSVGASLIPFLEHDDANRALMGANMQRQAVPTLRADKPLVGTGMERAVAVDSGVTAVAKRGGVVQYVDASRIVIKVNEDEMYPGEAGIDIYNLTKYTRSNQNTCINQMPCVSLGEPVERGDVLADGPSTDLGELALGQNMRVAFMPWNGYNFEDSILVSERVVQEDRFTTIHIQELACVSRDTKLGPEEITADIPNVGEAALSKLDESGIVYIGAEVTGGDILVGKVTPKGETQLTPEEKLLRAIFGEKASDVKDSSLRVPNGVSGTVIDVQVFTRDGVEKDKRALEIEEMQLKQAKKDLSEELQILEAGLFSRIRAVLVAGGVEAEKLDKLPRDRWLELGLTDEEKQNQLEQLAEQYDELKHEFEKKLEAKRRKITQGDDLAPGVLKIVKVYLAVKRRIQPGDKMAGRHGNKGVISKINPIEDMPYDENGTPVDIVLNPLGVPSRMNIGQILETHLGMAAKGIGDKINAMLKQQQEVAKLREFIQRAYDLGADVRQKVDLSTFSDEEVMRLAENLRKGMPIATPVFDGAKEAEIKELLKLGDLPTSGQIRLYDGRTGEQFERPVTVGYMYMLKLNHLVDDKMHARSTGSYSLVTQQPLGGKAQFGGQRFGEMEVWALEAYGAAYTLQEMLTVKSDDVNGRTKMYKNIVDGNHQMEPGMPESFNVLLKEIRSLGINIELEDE
BAP1 block = inhibitors of BAP1 deubiquitinase, primary screen, biochemical, Ub-AMC fluorescence, kinetic | Ubiquitin carboxyl-terminal hydrolase BAP1 (Homo sapiens), Q92560 | recombinant BAP1, Ub-AMC hydrolysis fluorescence kinetic; active compounds read low | calls only at 20 µM | 72,000 compounds, 0.48% hits;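 active = activity remaining at or below 50% of control, provided the compound also passes the data quality filters; inactive = the rest, including low values that fail the filters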
BAP1 inh conf = BAP1 deubiquitinase inhibitors, hit retest, confirmation, orthogonal assay, biochemical, Ub-ethyl ester substrate, HPLC readout; shares compounds with BAP1 block; purified BAP1, Ub-ethyl ester hydrolysis; active compounds read low; % of control activity, % at 20 µM; 310 compounds, 8% hits;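 active = percent of control activity at or below 60%; inconclusive = HPLC trace unusable from injection failure or solvent front hiding peaks; inactive = the rest, plus ubiquitin peak ratio over a set limit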
Each line names hits and unclear results; the compound was inactive in the other large screens (follow-up assays come after a bar, where shown).

Cc1ccc(-c2nnn(CC(=O)Nc3ccc(S(=O)(=O)N4CCC(C)CC4)cc3)n2)cc1	BAP1 block active | BAP1 inh conf inactive
COc1ccc(C)cc1NC(=O)CN1CCN(S(=O)(=O)c2ccc(C(C)C)cc2)CC1	BAP1 block active | BAP1 inh conf inactive
CC1=NN(c2ccccc2)C(=O)/C1=C\c1ccc(-c2ccc(C)cc2[N+](=O)[O-])o1	none (no result: Cdc25B inh, TNAP act mid DEA, DUSP1 inh, Ec RNAP inh, BAP1 block)
CSCCC(/C(O)=C(\C#N)c1nc2ccccc2[nH]1)N1C(=O)c2ccccc2C1=O (stereo not drawn)	BAP1 block active | BAP1 inh conf inactive
CC(=C/c1ccc(C(C)C)cc1)/C=N/NC(=O)c1cccc(N2CCCC2=O)c1	none (no result: Cdc25B inh, TNAP act mid DEA, DUSP1 inh, Ec RNAP inh, BAP1 block)
CC1CCCN(S(=O)(=O)c2ccc(NC(=O)Cn3nnc(-c4ccccc4F)n3)cc2)C1 (stereo not drawn)	BAP1 block active | BAP1 inh conf 25.6
Cc1ccccc1OCc1nnc(SCC(=O)Nc2ccc3c(c2)oc2ccccc23)n1C	BAP1 block active | BAP1 inh conf inactive
C=CCn1c(COc2ccc(F)cc2)nnc1SCC(=O)NC(=O)NCc1ccco1	none
CCOC(=O)c1c(NC(=O)c2cccs2)sc(C)c1CC	BAP1 block active | BAP1 inh conf 58.6
C=CCn1c(COc2cccc(C)c2)nnc1SCC(=O)NC(=O)NCc1ccco1	BAP1 block active | BAP1 inh conf inactive
Cc1ccc(N2C(=O)[C@@H]3[C@H](C2=O)C2c4ccccc4C=CN2[C@@H]3C(=O)c2ccco2)c(C)c1 (stereo partly drawn)	BAP1 block active | BAP1 inh conf inactive
CCCn1c2c(c(O)c(C(=O)Nc3ccccc3)c1=O)CCCC2	BAP1 block active | BAP1 inh conf inactive
Cc1ccc2[nH]c(=O)c(CN(CCO)Cc3nnnn3CCc3ccccc3)cc2c1	none
O=c1[nH]c(SCc2ccccc2)nc2ccccc12	none (no result: Cdc25B inh, TNAP act mid DEA, DUSP1 inh, Ec RNAP inh)
CCOc1ccccc1OCCn1nnc2ccccc21	BAP1 block active | BAP1 inh conf inactive
CCCCn1c(SCC(=O)Nc2nnc(CC)s2)nc2c1c(=O)n(C)c(=O)n2C	none
O=C(c1ccco1)[C@@H]1[C@@H]2C(=O)N(c3ccccc3)C(=O)[C@@H]2C2c3ccccc3C=CN21 (stereo partly drawn)	BAP1 block active | BAP1 inh conf inconclusive
C=CCN1C(=O)/C(=C\c2ccc(OCCOc3cccc(OC)c3)c(OC)c2)SC1=S	none (no result: Cdc25B inh, TNAP act mid DEA, DUSP1 inh, Ec RNAP inh, BAP1 block)
O=C(Cn1cnc2sc(-c3ccccc3)cc2c1=O)NCc1ccco1	BAP1 block active | BAP1 inh conf inactive
O=C(NC1=NCCS1)c1ccncc1	none
COC(=O)C(F)(F)C(F)(F)C(F)(F)OC(F)(C(=O)OC)C(F)(F)F (stereo not drawn)	none (no result: Cdc25B inh, TNAP act mid DEA, DUSP1 inh, Ec RNAP inh, BAP1 block)
O=C(c1sc2ccccc2c1Cl)N1CCC(Cc2ccccc2)CC1	none (no result: Cdc25B inh, TNAP act mid DEA, DUSP1 inh, Ec RNAP inh, BAP1 block)
O=C(Nc1ccccc1NC(=O)NC1CCCCC1)NC1CCCCC1	BAP1 block active | BAP1 inh conf inactive
CCc1cc2cc3c(cc2nc1SCC(=O)Nc1cc(C)on1)OCO3	BAP1 block active | BAP1 inh conf inactive
Cn1c(O)c(/C=N/c2ncc(C(F)(F)F)cc2Cl)n(C)c1=S	none (no result: Cdc25B inh, TNAP act mid DEA, DUSP1 inh, Ec RNAP inh, BAP1 block)
COc1cc(C(=O)c2cc(Br)ccc2NC(=O)C(OC)c2ccccc2)cc(OC)c1OC (stereo not drawn)	none (no result: Cdc25B inh, TNAP act mid DEA, DUSP1 inh, Ec RNAP inh, BAP1 block)
N#C/C(=C\c1cc(Br)ccc1OCc1ccccc1)c1nc2ccccc2[nH]1	none (no result: Cdc25B inh, TNAP act mid DEA, DUSP1 inh, Ec RNAP inh, BAP1 block)
COC(=O)c1ccc(C(=O)OC)c(NC(=O)CC(c2ccccc2)c2ccccc2)c1	none (no result: Cdc25B inh, TNAP act mid DEA, DUSP1 inh, Ec RNAP inh, BAP1 block)
COc1cccc(-n2nc(C(=O)Nc3ccc4c(c3)OCO4)c3ccccc3c2=O)c1	none
Brc1ccc(C2Nc3cccc4cccc(c34)N2)o1	BAP1 block active | BAP1 inh conf inactive
Cc1ccc(-c2cc(C(=O)OCC(=O)Nc3cc(C)on3)c3ccccc3n2)c(C)c1	BAP1 block active | BAP1 inh conf inactive
COc1ccc(C(=O)NNC(=O)COc2ccc(C)cc2C)cc1	none (no result: Cdc25B inh, TNAP act mid DEA, DUSP1 inh, Ec RNAP inh, BAP1 block)
O=C(Nc1cccc(-c2nc3ccccc3o2)c1)c1cc2ccccc2o1	none (no result: Cdc25B inh, TNAP act mid DEA, DUSP1 inh, Ec RNAP inh, BAP1 block)
Cc1ccc2[nH]c(=O)c(CN(Cc3cccs3)Cc3nnnn3Cc3ccccc3)cc2c1	BAP1 block active | BAP1 inh conf inactive
Cc1cccc(C)c1OCCCCCCc1c(C)n[nH]c1C	none (no result: Cdc25B inh, TNAP act mid DEA, DUSP1 inh, Ec RNAP inh, BAP1 block)
CCOc1cc(N2CCOCC2)c(OCC)cc1NC1=NCCCCC1	none
CC(C)OC(=O)c1c(NC(=O)CCn2nnc3ccccc32)sc2c1CCCC2	BAP1 block active | BAP1 inh conf inactive
CC1=CC(C)(C)Nc2cc(C)c(C)cc21	BAP1 block active | BAP1 inh conf 49.0
Cc1ccc(N2C(=O)[C@@H]3[C@H](C2=O)C2c4ccccc4C=CN2[C@@H]3C(=O)c2ccco2)cc1 (stereo partly drawn)	none
COc1ccccc1CN(Cc1cc2c(C)ccc(C)c2[nH]c1=O)Cc1nnnn1Cc1ccco1	BAP1 block active | BAP1 inh conf inactive
C=CCOC(=O)C(C#N)c1nc2ccccc2nc1N1CCN(Cc2ccc3c(c2)OCO3)CC1 (stereo not drawn)	BAP1 block active | BAP1 inh conf inactive
C=CCN1C(=O)/C(=C\c2ccc(-c3ccccc3[N+](=O)[O-])o2)C(=O)NC1=S	none (no result: Cdc25B inh, TNAP act mid DEA, DUSP1 inh, Ec RNAP inh, BAP1 block)
Cc1cc(S(=O)(=O)N2CCN(c3ccccc3C)CC2)ccc1F	BAP1 block active | BAP1 inh conf inactive
Cc1nnc(Nc2ccc(C(=O)NCCO)cc2)c2ccccc12	none
Cc1ccc(CN2CCN(N=Cc3ccc(Br)s3)CC2)c(C)c1	none (no result: Cdc25B inh, TNAP act mid DEA, DUSP1 inh, Ec RNAP inh, BAP1 block)
COCCOC(=O)C1=C(C)NC(C)=C(C(=O)OCCOC)C1c1cn(-c2ccccc2)nc1-c1cccc([N+](=O)[O-])c1	none (no result: Cdc25B inh, TNAP act mid DEA, DUSP1 inh, Ec RNAP inh, BAP1 block)
C=C(C)C(=O)Oc1ccc(N2C(=O)C=CC2=O)cc1	none (no result: Cdc25B inh, TNAP act mid DEA, DUSP1 inh, Ec RNAP inh, BAP1 block)
COc1ccc(Cc2cnc(NC(=O)c3ccc([N+](=O)[O-])cc3)s2)cc1	none (no result: Cdc25B inh, TNAP act mid DEA, DUSP1 inh, Ec RNAP inh, BAP1 block)
CN(C)c1ccc(/C=C2\SC(N3CCN(C4=NC(=O)/C(=C\c5ccc(N(C)C)cc5)S4)CC3)=NC2=O)cc1	none (no result: Cdc25B inh, TNAP act mid DEA, DUSP1 inh, Ec RNAP inh, BAP1 block)
N#C/C(=C(/O)CN1C(=O)c2ccccc2C1=O)c1nc2ccccc2[nH]1	none
COc1ccc(-n2nc(C(=O)Nc3ccc4c(c3)OCO4)c3c4ccccc4n(C)c3c2=O)cc1	BAP1 block active | BAP1 inh conf inactive

Screens as filed in PubChem BioAssay.
